# About 14,000 (4.5%) of roughly 310,000 compounds showed an effect of 50% or more. Effects have a minus sign here. For the sample, strong results were picked, then their nearest neighbours and some compounds at random.
# Target: human ether-à-go-go-related gene (hERG) potassium channel (human, UniProt Q12809)
# Test: primary screen, population patch clamp on CHO cells stably expressing hERG; higher = less effect of the substance
# 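Further: peak tail current of the secondary pulse compared with the same well before compound.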
# Chain of human ether-à-go-go-related gene (hERG) potassium channel (Q12809 whole entry, looked up): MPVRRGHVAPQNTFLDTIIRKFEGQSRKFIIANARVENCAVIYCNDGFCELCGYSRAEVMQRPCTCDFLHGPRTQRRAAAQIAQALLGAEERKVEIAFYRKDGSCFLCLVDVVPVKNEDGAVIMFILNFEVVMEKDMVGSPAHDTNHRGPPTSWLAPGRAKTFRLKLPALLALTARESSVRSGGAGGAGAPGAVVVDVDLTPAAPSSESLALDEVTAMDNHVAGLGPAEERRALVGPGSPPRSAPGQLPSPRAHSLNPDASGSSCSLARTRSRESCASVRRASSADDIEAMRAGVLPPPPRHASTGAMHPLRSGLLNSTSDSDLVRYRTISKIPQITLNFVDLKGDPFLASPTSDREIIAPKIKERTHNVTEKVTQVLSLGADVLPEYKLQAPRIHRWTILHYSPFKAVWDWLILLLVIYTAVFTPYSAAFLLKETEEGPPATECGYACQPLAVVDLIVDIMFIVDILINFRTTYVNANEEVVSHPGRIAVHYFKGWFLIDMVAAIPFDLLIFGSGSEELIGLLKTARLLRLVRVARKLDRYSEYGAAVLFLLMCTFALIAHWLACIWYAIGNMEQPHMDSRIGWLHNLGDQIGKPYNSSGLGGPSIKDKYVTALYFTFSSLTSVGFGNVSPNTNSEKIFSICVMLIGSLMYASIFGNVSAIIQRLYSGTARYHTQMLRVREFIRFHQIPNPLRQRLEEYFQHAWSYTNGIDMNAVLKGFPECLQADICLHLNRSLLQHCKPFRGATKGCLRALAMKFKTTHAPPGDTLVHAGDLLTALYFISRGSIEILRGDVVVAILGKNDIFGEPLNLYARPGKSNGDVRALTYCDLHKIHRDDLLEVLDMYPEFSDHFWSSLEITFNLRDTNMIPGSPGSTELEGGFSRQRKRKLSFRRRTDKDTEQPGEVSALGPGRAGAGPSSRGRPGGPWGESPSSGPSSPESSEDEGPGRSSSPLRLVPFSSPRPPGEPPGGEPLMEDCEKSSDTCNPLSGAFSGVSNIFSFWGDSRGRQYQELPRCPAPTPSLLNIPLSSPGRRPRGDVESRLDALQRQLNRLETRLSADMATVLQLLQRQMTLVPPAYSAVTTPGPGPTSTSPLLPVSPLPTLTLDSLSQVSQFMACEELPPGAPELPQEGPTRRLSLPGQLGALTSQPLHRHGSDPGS
row,Structure (SMILES),"hERG current change (%, negative = inhibition) at 10uM [%]"
1,C[C@H]1CCC(=O)N(CCSc2ccc(Br)cc2)CC1,-23.8
2,CN(C)c1ccc(/C=C(\NC(=O)c2ccccc2)C(=O)NCc2ccncc2)cc1,-12.8
3,CC(=O)c1cccc(NC(=O)COc2ccc(S(=O)(=O)N3CCOCC3)cc2)c1,-10.1
4,Brc1cccc(-c2nnc3sc(CNCc4ccco4)cn23)c1,-60.3
5,O=C(Nc1nnc(-c2ccccc2Cl)s1)C1CCN(S(=O)(=O)c2ccc(Cl)cc2)CC1,28.1
6,CCc1ccc2nc(N(CCCN(C)C)C(=O)c3ccc(S(=O)(=O)N(C)C4CCCCC4)cc3)sc2c1.Cl,8.35
7,C=CCNC(=O)/C(C#N)=C/c1c(C)nn(-c2ccccc2)c1Cl,-20
8,O=C(c1ccccc1F)N1CCN(Cc2nc3sc4c(c3c(=O)[nH]2)CCCC4)CC1,-81.6
9,O=C(Cc1ccc(Br)cc1)N1CCN(Cc2ccccc2)CC1,-30.9
10,Cc1cccc(CSCCNC(=O)CN(c2cc(C)cc(C)c2)S(C)(=O)=O)c1,-23.9
11,CC1CC(C)CN(C(=O)c2cc3ccccc3o2)C1 (stereo not shown),-2.2
12,CC1(C)CNc2cc([N+](=O)[O-])ccc2S1,6.88
13,Cl.O=C(CN1CCN(c2cccc(C(F)(F)F)c2)CC1)Nc1cccc(C(F)(F)F)c1,-1.14
14,Cc1nc(NC(=O)C(Cl)Cl)sc1C(=O)N(C)C,5.44
15,COc1ccc(CN(C)CC(=O)NC(C)c2ccccc2)c(OC)c1 (stereo not shown),-13.8
16,CCN(CC)CCNc1ncnc2c1sc1nc(N3CCOCC3)c3c(c12)CC(C)(C)SC3,-71.1
17,COc1cc(C(=O)N2CCN(C3CCCCC3)CC2)cc(OC)c1OC.O=C(O)C(=O)O,2.07
18,O=C(/C=C/c1ccc(Cl)cc1)NC1CCS(=O)(=O)C1 (stereo not shown),-58.7
19,Cc1ccc(OCC(O)Cn2c(=N)n(CCN3CCOCC3)c3ccccc32)cc1.Cl (stereo not shown),-43.6
20,CCOC(=O)C1=C(c2ccccc2)OC(N)=C(C#N)C1c1cccs1 (stereo not shown),3.11

row,Structure (SMILES),"hERG current change (%, negative = inhibition) at 10uM [%]"
1,NC(=O)c1cc([N+](=O)[O-])ccc1NCc1cnccn1,-12.9
2,CCOC(=O)c1c(C)[nH]c(C)c1C(=O)COC(=O)c1nc2nccc(C)n2n1,24.8
3,O=C(CN1CCCCC1)Nc1ccc(N2CCCCCC2)cc1.O=C(O)C(=O)O,-88.7
4,CC(=O)Nc1ccc(NC(=O)C(C)OC(=O)c2c(C)nn(-c3ccccc3)c2Cl)cc1 (stereo not shown),-14.8
5,Cc1nnc(SCC(=O)NCc2cccs2)n1-c1ccccc1,1.68
6,CCOc1ccc(CN(C)CC(O)COC(c2ccc(OC)cc2)c2ccc(OC)cc2)cc1 (stereo not shown),-77.4
7,CN1CCN(Cc2cc(=O)oc3ccc(Cl)cc23)CC1,-16.7
8,O=[N+]([O-])c1ccc(-c2nc(=S)c3c(o2)CCCC3)cc1,-6.53
9,COc1ccc(S(=O)(=O)C(C#N)c2nc3ccccc3nc2N2CCC(C)CC2)cc1 (stereo not shown),18.6
10,COc1ccc(S(=O)(=O)Nc2c(NC3CCCCC3)c3ccccc3oc2=O)cc1OC,-6.99
11,OC1=C(O)c2nc3ccccc3nc21,-1.17
12,CC1CCCC(NC(=O)CCn2c(=O)oc3ccccc32)C1C (stereo not shown),-18.4
13,COc1ccc(C)cc1S(=O)(=O)N(CC(=O)N1CCOCC1)c1cc(C)cc(C)c1,-77.4
14,CCN(CC(=O)Nc1c(F)cccc1F)C(=O)CCNC(=O)c1ccc([N+](=O)[O-])cc1,-55.4
15,O=C(CN1CCOCC1)Nc1cc([N+](=O)[O-])ccc1Cl,-17
16,O=C1N/C(=N\N=C\c2ccco2)SC1Cc1ccc(F)cc1 (stereo not shown),14
17,Cc1cc(S(=O)(=O)NCC(C)C)ccc1OCC(=O)NCc1ccco1,-73.4
18,COc1ccc(-c2cc(-c3ccc(O)cc3)nc(N)c2C#N)cc1,3.91
19,CN1CCN(c2ccc(C(=O)NC3CCCCC3)cc2[N+](=O)[O-])CC1,-9.83
20,Nc1ccc(CCN2CCN(c3cccc(C(F)(F)F)c3)CC2)cc1,-67.2

row,Structure (SMILES),"hERG current change (%, negative = inhibition) at 10uM [%]"
1,O=C(OCc1ccc(Br)cc1)c1cccnc1,-5.96
2,O=C(CSc1nc(C2CC2)nc2sc3c(c12)CCCC3)NCc1ccco1,-6.99
3,Cc1ccc(-c2csc(NC(=O)c3cc([N+](=O)[O-])ccc3N3CCOCC3)n2)cc1,15.4
4,Cc1ccc(C(=O)NNC(=O)CSc2nnc(-c3ccncc3)n2-c2ccc(C)cc2)cc1,-51.4
5,COc1cccc(C2c3c(oc4ccc(F)cc4c3=O)C(=O)N2CCN2CCOCC2)c1OC (stereo not shown),4.45
6,CN(C)CCN(C(=O)c1ccc(S(=O)(=O)N(C)c2ccccc2)cc1)c1nc2cc3c(cc2s1)OCO3.Cl,-2.57
7,COc1ccc2c(c1O)-c1c(OC)c(OC)cc3c1[C@H](C2)N(C)CC3,-36.5
8,COc1cc(OC)c(OC)cc1CNCCc1ccc(OC)c(OC)c1,-6.55
9,CCOC(=O)c1c(NC(=S)Nc2ccc(OCC)cc2)sc2c1CCN(C)C2,-70.4
10,CC1CCC2(CC1)NC(=O)N(CC(=O)Nc1cccc(C#N)c1)C2=O (stereo not shown),9.8
11,Cc1cc(NC(=O)CCC(=O)N(CCc2ccccc2)C(C(=O)NC2CCCC2)c2ccco2)no1 (stereo not shown),-66.1
12,CC(C)(C)c1cc(NC(=O)COC(=O)c2ccc(O)cc2O)n(-c2ccccc2)n1,-79.3
13,O=C(CSCc1cccc(F)c1)N1CCN(c2ccccc2)CC1,-19.2
14,COCCCNC(=O)CSc1nc2ccc(N3CCOCC3)cc2c(=O)n1CCc1ccccc1,-59.8
15,CCOc1cc(/C=N/NC(=O)c2ccc(O)cc2)ccc1Oc1nc(Cl)ncc1F,-7.77
16,O=C(Cc1ncc(C(F)(F)F)cc1Cl)NCc1cccnc1,17.1
17,O=C(O)c1ccc(Nc2nc(-c3cccnc3)cs2)cc1O,9.69
18,COc1ccc(NC2CCCN(Cc3cccc4cnccc34)C2)cc1 (stereo not shown),-18.5
